Reference: ChEMBL document CHEMBL2218924, “A broad activity screen in support of a chemogenomic map for kinase signalling research and drug discovery” (Biochem J, 2013)

Legend:
[1] = target: Ephrin type-A receptor 5 (Homo sapiens) (UniProt P54756); details: at 1 µM
[2] = target: Ephrin type-A receptor 5 (Homo sapiens) (UniProt P54756); details: at 10 µM
[3] = target: Ephrin type-A receptor 7 (Homo sapiens) (UniProt Q15375); details: at 1 µM
[4] = target: T1, Ephrin type-B receptor 1 (Homo sapiens) (UniProt P54762); details: at 1 µM
T1 sequence (whole entry): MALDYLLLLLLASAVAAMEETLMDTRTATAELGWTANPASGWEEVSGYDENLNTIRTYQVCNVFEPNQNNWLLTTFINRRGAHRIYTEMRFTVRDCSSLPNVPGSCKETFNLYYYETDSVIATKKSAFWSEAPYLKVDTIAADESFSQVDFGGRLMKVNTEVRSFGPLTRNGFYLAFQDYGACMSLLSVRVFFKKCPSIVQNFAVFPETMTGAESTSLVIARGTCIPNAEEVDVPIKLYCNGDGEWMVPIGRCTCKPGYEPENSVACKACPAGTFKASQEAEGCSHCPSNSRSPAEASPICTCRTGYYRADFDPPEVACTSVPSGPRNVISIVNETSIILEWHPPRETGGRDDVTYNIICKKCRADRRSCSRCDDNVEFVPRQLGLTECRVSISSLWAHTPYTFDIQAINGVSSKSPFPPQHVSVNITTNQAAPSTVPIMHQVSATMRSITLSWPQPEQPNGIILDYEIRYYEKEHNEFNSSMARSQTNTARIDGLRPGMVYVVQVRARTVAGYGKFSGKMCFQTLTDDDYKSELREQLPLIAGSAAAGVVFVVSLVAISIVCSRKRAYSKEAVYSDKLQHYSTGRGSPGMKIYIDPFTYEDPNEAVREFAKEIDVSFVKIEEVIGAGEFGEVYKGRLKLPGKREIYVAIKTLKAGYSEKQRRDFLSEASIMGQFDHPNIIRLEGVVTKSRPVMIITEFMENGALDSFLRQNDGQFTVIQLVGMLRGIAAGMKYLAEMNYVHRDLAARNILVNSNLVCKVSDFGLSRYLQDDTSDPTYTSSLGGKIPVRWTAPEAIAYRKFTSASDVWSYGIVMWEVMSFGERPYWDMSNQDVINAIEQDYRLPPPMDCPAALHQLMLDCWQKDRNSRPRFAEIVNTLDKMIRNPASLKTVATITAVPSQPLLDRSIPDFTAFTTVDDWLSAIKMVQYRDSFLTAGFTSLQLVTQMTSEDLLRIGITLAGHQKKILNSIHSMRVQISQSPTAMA

[5] = target: T2, Ephrin type-B receptor 2 (Homo sapiens) (UniProt P29323); details: at 1 µM
T2 sequence (whole entry): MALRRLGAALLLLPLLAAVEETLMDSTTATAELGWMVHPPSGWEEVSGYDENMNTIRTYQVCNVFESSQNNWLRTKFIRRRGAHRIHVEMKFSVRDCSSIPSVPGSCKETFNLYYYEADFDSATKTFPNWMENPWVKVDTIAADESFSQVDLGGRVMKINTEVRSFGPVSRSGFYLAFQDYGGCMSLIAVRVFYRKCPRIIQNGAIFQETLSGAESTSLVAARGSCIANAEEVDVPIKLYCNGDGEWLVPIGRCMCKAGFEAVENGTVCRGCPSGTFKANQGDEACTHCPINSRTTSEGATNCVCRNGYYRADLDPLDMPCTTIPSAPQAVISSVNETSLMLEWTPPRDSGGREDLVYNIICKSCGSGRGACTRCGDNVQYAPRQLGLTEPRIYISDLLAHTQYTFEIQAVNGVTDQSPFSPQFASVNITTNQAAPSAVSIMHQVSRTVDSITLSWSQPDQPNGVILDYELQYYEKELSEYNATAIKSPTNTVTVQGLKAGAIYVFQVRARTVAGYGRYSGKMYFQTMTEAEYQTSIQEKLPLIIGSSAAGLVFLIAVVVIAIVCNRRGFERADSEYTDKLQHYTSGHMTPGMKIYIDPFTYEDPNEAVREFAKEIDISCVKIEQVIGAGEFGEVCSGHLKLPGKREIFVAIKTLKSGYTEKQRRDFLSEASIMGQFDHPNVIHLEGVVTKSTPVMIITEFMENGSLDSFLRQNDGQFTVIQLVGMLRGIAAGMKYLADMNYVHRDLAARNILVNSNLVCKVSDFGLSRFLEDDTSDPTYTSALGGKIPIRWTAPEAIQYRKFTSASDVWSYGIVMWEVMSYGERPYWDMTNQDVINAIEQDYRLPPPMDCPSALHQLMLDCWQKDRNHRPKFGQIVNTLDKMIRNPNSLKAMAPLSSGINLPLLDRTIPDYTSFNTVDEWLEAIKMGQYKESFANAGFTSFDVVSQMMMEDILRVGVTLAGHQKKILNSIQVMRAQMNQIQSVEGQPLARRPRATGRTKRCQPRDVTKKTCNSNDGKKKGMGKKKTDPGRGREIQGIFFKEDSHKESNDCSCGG

[6] = target: Receptor tyrosine-protein kinase erbB-4 (Homo sapiens) (UniProt Q15303); details: at 10 µM
Sequence of Receptor tyrosine-protein kinase erbB-4 (Homo sapiens) (Q15303 whole entry): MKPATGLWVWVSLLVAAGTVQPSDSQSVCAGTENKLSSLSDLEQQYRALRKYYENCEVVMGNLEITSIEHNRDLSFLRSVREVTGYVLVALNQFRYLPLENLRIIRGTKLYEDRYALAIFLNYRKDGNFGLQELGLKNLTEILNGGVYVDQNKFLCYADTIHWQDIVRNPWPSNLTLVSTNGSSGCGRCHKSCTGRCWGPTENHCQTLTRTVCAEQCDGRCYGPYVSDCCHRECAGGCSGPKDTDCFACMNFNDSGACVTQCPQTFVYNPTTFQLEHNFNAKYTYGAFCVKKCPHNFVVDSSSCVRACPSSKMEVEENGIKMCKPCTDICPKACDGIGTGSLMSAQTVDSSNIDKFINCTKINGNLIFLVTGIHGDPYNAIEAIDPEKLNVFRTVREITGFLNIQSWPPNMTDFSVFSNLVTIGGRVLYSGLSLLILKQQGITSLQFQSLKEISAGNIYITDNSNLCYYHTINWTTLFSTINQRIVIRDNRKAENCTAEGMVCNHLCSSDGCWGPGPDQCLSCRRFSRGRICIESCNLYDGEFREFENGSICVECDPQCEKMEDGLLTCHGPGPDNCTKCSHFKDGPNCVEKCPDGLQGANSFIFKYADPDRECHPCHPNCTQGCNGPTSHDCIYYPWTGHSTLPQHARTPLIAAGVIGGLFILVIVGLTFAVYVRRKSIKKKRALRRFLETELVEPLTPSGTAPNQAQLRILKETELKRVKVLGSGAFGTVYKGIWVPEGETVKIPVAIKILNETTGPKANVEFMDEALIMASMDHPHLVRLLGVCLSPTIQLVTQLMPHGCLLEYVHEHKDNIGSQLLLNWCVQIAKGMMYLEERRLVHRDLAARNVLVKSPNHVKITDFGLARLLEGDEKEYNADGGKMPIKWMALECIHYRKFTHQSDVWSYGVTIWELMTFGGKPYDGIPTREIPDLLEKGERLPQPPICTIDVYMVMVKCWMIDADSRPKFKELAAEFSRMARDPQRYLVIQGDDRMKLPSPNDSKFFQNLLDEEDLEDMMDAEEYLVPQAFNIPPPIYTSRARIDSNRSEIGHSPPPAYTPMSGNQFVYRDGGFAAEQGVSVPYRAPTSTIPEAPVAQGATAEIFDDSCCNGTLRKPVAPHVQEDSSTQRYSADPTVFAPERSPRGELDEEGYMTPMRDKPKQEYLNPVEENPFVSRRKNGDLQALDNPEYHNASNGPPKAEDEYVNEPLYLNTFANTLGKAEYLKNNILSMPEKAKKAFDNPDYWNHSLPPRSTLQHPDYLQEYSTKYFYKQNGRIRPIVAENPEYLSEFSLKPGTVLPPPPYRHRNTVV

[7] = target: Ephrin type-A receptor 4 (Homo sapiens) (UniProt P54764); details: at 1 µM
Sequence of Ephrin type-A receptor 4 (Homo sapiens) (P54764 whole entry): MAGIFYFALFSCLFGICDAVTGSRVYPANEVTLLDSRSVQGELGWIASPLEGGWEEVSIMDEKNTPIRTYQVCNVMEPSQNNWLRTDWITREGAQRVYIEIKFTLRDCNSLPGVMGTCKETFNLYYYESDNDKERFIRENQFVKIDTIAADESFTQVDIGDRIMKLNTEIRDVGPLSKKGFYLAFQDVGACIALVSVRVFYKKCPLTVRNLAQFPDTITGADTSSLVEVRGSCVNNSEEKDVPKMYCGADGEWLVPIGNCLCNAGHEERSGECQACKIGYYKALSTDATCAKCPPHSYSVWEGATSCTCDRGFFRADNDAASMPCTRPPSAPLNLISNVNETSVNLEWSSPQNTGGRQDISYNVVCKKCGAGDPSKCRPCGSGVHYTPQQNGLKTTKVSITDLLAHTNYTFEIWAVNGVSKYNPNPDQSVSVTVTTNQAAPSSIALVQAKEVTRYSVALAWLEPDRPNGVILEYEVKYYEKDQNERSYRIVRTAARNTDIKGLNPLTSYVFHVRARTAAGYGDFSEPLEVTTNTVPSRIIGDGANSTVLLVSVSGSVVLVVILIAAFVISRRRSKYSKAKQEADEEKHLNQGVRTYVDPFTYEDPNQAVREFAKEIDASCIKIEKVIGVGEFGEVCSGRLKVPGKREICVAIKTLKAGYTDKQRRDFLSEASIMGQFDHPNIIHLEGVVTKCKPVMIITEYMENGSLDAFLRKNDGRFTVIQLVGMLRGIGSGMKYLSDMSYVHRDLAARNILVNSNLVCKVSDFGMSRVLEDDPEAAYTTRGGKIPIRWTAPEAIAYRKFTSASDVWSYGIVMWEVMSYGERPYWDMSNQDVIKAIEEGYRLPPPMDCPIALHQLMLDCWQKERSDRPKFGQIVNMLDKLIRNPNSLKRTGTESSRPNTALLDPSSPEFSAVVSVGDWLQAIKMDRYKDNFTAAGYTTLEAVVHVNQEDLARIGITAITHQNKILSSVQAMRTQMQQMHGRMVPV

[8] = target: Ephrin type-A receptor 4 (Homo sapiens) (UniProt P54764); details: at 10 µM
[9] = target: Ephrin type-A receptor 7 (Homo sapiens) (UniProt Q15375); details: at 10 µM
[10] = target: T3, Ephrin type-A receptor 8 (Homo sapiens) (UniProt P29322); details: at 10 µM
T3 sequence (whole entry): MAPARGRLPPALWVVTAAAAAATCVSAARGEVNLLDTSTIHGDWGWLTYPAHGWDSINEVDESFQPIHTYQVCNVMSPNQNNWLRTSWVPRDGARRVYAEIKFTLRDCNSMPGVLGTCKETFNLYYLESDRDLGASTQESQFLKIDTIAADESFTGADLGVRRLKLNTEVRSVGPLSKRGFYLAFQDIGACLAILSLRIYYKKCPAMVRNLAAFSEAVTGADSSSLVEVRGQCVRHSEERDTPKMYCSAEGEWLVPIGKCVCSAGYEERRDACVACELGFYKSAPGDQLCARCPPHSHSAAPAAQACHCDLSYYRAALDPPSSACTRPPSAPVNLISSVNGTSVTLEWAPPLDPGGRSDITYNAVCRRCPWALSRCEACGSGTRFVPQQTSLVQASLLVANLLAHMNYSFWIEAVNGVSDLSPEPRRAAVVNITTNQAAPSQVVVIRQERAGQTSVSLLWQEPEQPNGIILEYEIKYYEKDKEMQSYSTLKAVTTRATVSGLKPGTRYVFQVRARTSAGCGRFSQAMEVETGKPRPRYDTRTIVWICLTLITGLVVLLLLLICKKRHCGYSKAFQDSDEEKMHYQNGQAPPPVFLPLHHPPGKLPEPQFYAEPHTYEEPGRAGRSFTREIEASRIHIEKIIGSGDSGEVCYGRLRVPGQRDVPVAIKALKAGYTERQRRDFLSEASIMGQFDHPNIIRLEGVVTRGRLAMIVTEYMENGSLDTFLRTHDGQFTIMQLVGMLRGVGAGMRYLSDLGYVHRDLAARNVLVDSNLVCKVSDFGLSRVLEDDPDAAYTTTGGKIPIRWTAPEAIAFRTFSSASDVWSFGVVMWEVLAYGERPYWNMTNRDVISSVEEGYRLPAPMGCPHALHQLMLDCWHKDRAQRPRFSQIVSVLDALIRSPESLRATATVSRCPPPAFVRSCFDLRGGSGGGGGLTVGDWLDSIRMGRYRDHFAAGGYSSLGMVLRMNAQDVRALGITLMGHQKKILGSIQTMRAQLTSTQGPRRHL

[11] = target: T1, Ephrin type-B receptor 1 (Homo sapiens); details: at 10 µM
[12] = target: T2, Ephrin type-B receptor 2 (Homo sapiens); details: at 10 µM
[13] = target: T4, Ephrin type-B receptor 3 (Homo sapiens) (UniProt P54753); details: at 1 µM
T4 sequence (whole entry): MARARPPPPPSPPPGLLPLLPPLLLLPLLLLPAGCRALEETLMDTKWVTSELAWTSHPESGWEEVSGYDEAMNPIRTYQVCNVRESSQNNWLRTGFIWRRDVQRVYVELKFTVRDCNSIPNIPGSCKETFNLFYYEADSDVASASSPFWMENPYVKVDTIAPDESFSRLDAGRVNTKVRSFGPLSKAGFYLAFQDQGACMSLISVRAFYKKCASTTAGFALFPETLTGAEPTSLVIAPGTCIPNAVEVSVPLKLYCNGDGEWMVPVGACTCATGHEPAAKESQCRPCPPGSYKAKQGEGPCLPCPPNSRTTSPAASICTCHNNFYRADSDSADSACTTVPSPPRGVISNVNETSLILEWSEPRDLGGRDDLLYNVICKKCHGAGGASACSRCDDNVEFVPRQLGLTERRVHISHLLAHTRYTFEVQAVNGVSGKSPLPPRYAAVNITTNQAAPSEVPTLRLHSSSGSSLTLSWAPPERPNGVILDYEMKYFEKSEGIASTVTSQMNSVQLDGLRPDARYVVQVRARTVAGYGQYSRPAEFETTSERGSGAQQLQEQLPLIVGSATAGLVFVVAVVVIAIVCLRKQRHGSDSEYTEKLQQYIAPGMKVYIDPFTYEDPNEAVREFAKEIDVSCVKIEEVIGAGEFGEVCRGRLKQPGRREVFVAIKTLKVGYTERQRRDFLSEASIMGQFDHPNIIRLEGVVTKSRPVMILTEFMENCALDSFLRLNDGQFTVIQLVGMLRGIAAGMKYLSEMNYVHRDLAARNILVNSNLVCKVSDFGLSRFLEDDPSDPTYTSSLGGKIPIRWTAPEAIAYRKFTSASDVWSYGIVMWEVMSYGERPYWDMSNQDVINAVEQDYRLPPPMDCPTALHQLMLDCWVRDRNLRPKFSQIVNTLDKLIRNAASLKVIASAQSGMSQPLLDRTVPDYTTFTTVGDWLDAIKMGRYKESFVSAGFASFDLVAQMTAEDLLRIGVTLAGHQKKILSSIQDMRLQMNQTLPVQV

[14] = target: Focal adhesion kinase 1 (Homo sapiens) (UniProt Q05397); details: at 1 µM

Sequence of Ephrin type-A receptor 5 (Homo sapiens) (P54756 whole entry): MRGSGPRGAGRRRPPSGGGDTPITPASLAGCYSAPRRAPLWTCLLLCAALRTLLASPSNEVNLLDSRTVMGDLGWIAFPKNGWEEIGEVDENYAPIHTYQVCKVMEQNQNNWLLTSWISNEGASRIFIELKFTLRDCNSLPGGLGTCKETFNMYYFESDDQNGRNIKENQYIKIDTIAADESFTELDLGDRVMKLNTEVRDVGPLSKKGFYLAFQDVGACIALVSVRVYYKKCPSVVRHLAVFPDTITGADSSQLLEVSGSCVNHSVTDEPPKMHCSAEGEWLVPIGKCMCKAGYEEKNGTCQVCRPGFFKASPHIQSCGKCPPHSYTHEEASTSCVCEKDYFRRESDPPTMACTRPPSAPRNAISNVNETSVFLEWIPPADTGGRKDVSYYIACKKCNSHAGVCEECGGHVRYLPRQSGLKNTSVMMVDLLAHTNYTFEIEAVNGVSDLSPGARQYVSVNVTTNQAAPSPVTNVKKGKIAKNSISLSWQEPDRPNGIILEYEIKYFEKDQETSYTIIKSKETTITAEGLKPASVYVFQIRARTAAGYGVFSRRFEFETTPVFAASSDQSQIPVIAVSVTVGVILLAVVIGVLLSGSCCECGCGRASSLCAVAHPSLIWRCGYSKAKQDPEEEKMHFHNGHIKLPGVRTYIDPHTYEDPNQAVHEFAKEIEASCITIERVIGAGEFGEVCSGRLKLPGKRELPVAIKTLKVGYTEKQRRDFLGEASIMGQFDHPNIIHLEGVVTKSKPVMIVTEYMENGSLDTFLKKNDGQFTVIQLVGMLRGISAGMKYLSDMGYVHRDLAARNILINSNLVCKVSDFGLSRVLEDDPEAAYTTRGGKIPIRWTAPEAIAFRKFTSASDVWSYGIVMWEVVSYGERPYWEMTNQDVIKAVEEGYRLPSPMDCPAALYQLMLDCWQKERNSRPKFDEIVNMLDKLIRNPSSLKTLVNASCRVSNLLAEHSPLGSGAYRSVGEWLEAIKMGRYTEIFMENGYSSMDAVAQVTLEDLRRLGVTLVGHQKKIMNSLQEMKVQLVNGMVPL
Sequence of Ephrin type-A receptor 7 (Homo sapiens) (Q15375 28-998 limits assumed): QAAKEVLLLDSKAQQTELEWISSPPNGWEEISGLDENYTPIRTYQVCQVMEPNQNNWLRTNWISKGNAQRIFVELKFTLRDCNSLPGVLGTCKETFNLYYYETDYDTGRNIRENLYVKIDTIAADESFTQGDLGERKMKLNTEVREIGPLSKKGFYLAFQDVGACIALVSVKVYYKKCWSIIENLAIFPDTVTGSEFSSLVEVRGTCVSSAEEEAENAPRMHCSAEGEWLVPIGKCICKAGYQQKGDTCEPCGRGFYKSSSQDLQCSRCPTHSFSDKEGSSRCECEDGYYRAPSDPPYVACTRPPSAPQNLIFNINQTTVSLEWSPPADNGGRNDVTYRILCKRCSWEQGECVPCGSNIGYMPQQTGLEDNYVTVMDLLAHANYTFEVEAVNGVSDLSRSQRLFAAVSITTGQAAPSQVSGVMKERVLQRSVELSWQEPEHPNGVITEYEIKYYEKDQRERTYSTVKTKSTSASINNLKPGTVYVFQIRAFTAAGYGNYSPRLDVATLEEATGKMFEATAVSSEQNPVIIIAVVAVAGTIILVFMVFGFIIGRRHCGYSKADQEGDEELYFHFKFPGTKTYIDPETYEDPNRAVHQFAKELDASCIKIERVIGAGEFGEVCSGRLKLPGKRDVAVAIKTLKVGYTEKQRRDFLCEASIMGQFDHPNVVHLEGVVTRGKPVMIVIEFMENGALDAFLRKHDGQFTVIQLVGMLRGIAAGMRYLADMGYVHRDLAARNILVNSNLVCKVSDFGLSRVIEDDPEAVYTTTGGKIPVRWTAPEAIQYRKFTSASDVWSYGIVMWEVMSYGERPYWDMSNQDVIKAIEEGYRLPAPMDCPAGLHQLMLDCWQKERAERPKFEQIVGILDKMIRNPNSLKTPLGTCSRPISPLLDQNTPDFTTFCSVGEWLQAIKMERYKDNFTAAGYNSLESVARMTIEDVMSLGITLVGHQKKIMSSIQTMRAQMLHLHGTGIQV

SMILES | residual activity [1] | residual activity [2] | residual activity [3] | residual activity [4] | residual activity [5] | residual activity [6] | residual activity [7] | residual activity [8] | residual activity [9] | residual activity [10] | residual activity [11] | residual activity [12] | residual activity [13] | residual activity [14]
O=c1c(-c2ccc(F)cc2)c(-c2ccncc2)[nH]n1-c1ccc(Cl)cc1 | 119% | 82% | 100% | 128% | 121% | 34% |  |  |  |  |  |  |  | 
Nc1nc(Nc2ccc(S(N)(=O)=O)cc2)nn1C(=O)c1c(F)cccc1F | 103% | 73% | 52% | 78% | 103% |  | 108% | 95% | 8% | 55% | 14% | 68% | 115% (inactive) | 102%
